Sfp PPTase inh = inhibitors of Bacillus subtilis Sfp phosphopantetheinyl transferase; Potency, µM, usual class: inhibitors; Biochemical Sfp PPTase activity, qHTS; hit rate 3.5% among 310,000;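 also: the enzyme is Sfp with the accession as filed and its product quenches rhodamine fluorescence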
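Compounds were incubated with enzyme (final 15 nM) for 15 min at room temperature before substrate addition started the reaction. Fluorescence at 525 nm excitation, 598 nm emission was recorded immediately and after 30 minutes.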
FBPA coupling cs = coupling enzyme interference in Giardia aldolase counter-screen; coupling enzyme system counterscreen, AmpLite Red fluorescence; activity change, negative = inhibition, % at 58.2 µM, hits read low; hit rate 0.67% among 290,000; AID 2472; in the data active = activity change below about -30%
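Compounds tested against the coupling enzymes alone at 57.5 uM final; readout was AmpLite Red fluorescence (525/598 nm) after 20 min at RT.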
ELG1 DNA repair = blocks ELG1-dependent DNA repair in HEK293T cells | HEK293T ELG1-luciferase reporter, luminescence, 16 h; DNA damage induced by 5-fluorouridine | hit rate 2.3% among 330,000 | AID 504467 | Potency, µM (titrated, usually from 46.1 µM), hits mostly inhibitors; also: nearly all actives have a fitted effect of over 55% in size
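In this reporter screen, reduction of luminescence relative to DMSO vehicle indicated activity. Compounds and 5-fluorouridine were added together to 2,000 cells per well, incubated for 16 hr at 37 °C, then developed with ONE-Glo.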
Giardia kill = kills Giardia lamblia. Giardia lamblia trophozoite viability. activity change, % at 7.66 µM, hits read low. hit rate 0.15% among 340,000; in the data active = activity change below about -80%; inconclusive = between about -30% and that limit;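 also: parasites exposed to compound for two days anaerobically before the ATP read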
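ATP-content bioluminescence gauges trophozoite survival. Cells (100/well) receive compound and incubate anaerobically for 48 hrs at 37 deg C; detection reagent follows for 15-30 min at room temperature.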
A number is an active result; 0 = inactive; ? = inconclusive; - = no result given. Only some compounds are listed: those with a hit (about 5.5% of all), similar ones and a draw of the others. Unless noted, calls follow the shape of the dose curve; as a rule, active = well fitted curve in the direction sought with a large enough effect; inconclusive = small, poorly fitted or top-dose-only effect, or another doubt; inactive = no such curve, though single readings can be large; an effect the other way counts as inactive or inconclusive.

SMILES	Sfp PPTase inh	FBPA coupling cs	ELG1 DNA repair	Giardia kill
O=c1cc(-c2ccc([N+](=O)[O-])cc2)nc2cc(-c3ccc(F)cc3)[nH]n12	45µM	0	0	0
Cc1ccc(/C=C/c2nc3ccccc3c(=O)[nH]2)cc1	0	0	?	-90
CCOC(=O)[C@]1(C(NC(=O)OC)c2ccco2)CCCC1=O (stereo not given in full)	0	0	-	-
CCn1cc(C(=O)NCc2ccco2)c(=O)c2cc(S(=O)(=O)N3CC(C)CC(C)C3)ccc21 (stereo not given)	0	0	2.9µM	0
COc1ccc(-c2c(C)nn3c(N4CCCCCC4)cc(C)nc23)cc1OC	0	0	12µM	0
COc1cccc(NC2=C(NCCO)C(=O)c3ccccc3C2=O)c1	0	-30.1	?	0
Cc1c(CN2CCCC(C)C2)c(O)n(CCO)c(=O)c1C#N (stereo not given)	0	0	0	0
COc1cc(CN2CC(=O)N(c3cccc(Cl)c3C)C2=S)cc(OC)c1OC	0	0	?	0
Cc1cc(C)c2nc(N3CCCN(C(=O)c4ccco4)CC3)c(C#N)cc2c1	45µM	-39	0	0
Cc1ccc(S(=O)(=O)NCCC(=O)Nc2cc(S(=O)(=O)N(C)C)ccc2C)cc1C	0	0	?	0
CN(Cc1ccco1)c1ncnc2ccc(-c3cccc(NS(C)(=O)=O)c3)cc12	0	0	-	-
CC(=O)N(c1ccccc1)C(C(=O)c1ccccc1)c1ccccc1 (stereo not given)	-	-	-	0
O=S(=O)(Nc1ccc(Cl)cc1)c1ccc(N2CCOCC2)c(NC(=S)NCCN2CCOCC2)c1	3.98µM	0	0	0
CCN(CC)S(=O)(=O)c1ccc(-c2nnc3sc4cccc(C)c4n23)cc1	?	0	23µM	0
Cc1nc(-c2cccc(NC(=O)c3ccc(-n4nccc4C)cc3)c2)cs1	-	-	?	0
CN(C)c1ccc(/C=C/c2ccc3ccccc3n2)cc1	?	0	?	?
O=C(Nc1ccccc1)/C(=C/c1ccccc1)c1ccccc1	0	0	10µM	0
COc1cc2c(cc1OC)CN(c1ccc(C(N)=O)cc1[N+](=O)[O-])CC2	0	0	?	0
O=C(Cc1ccc(F)cc1)Nc1ccc(Cl)cn1	0	0	?	0
CC1(C)CC(=O)C/C(=N/NC(=O)COc2ccc3ccccc3c2Br)C1	0	-	0	0
COc1ccc(C2NC(C(=O)O)CS2)cc1COCC(F)(F)F (stereo not given)	0	0	0	0
COc1ccc(C(=O)N2N=C(c3ccc(NS(C)(=O)=O)cc3)CC2c2cccs2)cc1 (stereo not given)	0	0	18.3µM	0
CCn1cc(C(=O)NCc2ccc(C)cc2)c(=O)c2cc(S(=O)(=O)N(C)C)ccc21	0	0	21µM	0
CC(C)n1c(=S)[nH]c2cc(Cl)ccc21	79µM	0	0	0
COc1ccc(OC)c2c(C)cc(NCCN3CCOCC3)nc12	0	-30	0	0
SMILES	Sfp PPTase inh	FBPA coupling cs	ELG1 DNA repair	Giardia kill
CN1CCN(c2nc(-c3cccc(C#N)c3)nc3ccccc23)CC1	0	0	-	-
CSc1ncccc1C(=O)OCC(=O)NC1CC1	-	-	0	0
Nc1c2c(nc3ccc(Br)cc13)N(c1ccccc1)CC2	18µM	0	0	0
CCOc1ccc(NC(=O)CN(C)C(=O)CSCc2ccc(C)cc2)cc1OCC	-	-	7.3µM	0
COc1ccccc1N1CCN(C(=O)Nc2ccc([N+](=O)[O-])cc2)CC1	0	0	14.6µM	0
CC(C)Cc1nc2oc3c(NCC(C)O)ncnc3c2c2c1CCCC2 (stereo not given)	0	0	15µM	0
C/C(CCc1oc2c(Br)cc(Br)cc2c1-c1ccc(C)o1)=N\O	22µM	0	0	0
Cc1c(O)ccc(C(=O)CN2CCN(c3ccccc3F)CC2)c1O	0	0	0	0
Cc1ccc(NC(=O)C(=O)Nc2ccc(C)cn2)nc1	0	0	?	0
CCN(CC)S(=O)(=O)c1ccc(N2CCOCC2)c(NC(=O)c2cc(=O)[nH]c3ccccc23)c1	0	0	?	0
Cc1cc(O)c(Oc2cc(C)cc(O)c2O)c(O)c1	5µM	0	0	0
COCc1c(C(=O)Nc2ccc(C)c(S(=O)(=O)N3CCOCC3)c2)oc2ccccc12	-	-	-	0
CN(Cc1ccccc1)C(=O)c1[nH]cnc1C(=O)NCCCCCNC(=O)OC(C)(C)C	-	-	0	0
CN(C)C(CNC(=O)c1cc(-c2ccco2)nc2ccccc12)c1ccccc1 (stereo not given)	-	-	?	0
C[C@@]12CC(=O)C3=C(CCCC3=O)N1CCc1ccccc12	0	0	-	-
